Hits are enriched below; roughly 2.1% of the tested compounds scored in any of these assays.
STK33 inh: inhibitors of human STK33 kinase | ADP-Glo luminescence, MBP substrate | hit rate 0.44% among 27,000 | AID 2322 | inhibition, % at 12.5 µM; in the data active = inhibition above about 20%; inconclusive = no clear call, values can overlap the other calls
p53 PUMA act: restores mutant p53 pathway signaling in SW480 cells; AID 624151; SW480 PUMA-promoter luciferase, p53 mutant reactivation; hit rate 1.5% among 28,000; activation, % at 9.98 µM; in the data active = activation above about 52%; inconclusive = no clear call, values can overlap the other calls
ID4 binder: ID4 (human) binding. hit rate 1.2% among 31,000. calls only. AID 624137. small molecule microarray, Flag-ID4 binding, fluorescence F/B. P47928; call rule not given here;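 note: a binder raises fluorescence above local background on the spot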
Target sequence (P47928 whole entry, looked up): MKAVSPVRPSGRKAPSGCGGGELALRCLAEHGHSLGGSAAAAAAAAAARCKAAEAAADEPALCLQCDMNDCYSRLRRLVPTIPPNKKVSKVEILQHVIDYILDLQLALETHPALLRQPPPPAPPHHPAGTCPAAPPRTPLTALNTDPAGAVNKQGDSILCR
An asterisk follows results filed as active; i = inactive; ? = inconclusive; / = not tested or not shown; + = active, no number.

SMILES	STK33 inh	p53 PUMA act	ID4 binder
CC1=CCC(C(=O)O)C(C(=O)Nc2ccccc2NC(=O)c2ccc(C(F)(F)F)cc2)C1 (stereo unspecified)	-1.8	107.7*	i
O=C(OCc1cccc([N+](=O)[O-])c1)c1ccc(NC(=O)c2ccco2)cc1	-5.1	69.6*	i
O=[N+]([O-])c1ccccc1OCCCCSc1ncccn1	7.4	23.4	i
O=C(CCN1C(=O)c2ccccc2C1=O)Oc1c(-c2ccccc2)oc2ccccc2c1=O	7.0	53.9*	i
Cc1cccc(NC(=O)c2cc(NC(=O)CCC(=O)O)ccc2N2CCOCC2)c1	0.8	-12.3	+
COc1ccc(OCC(=O)Nc2cccc(-c3nnc4c5ccccc5c(C)nn34)c2)cc1	6.6	101.2*	i
CCCC(=O)n1nc(-c2ccc(Cl)cc2)nc1NCc1ccco1	-7.8	106.7*	i
NC(=O)C1(N2CCCCC2)CCN(CC(=O)Nc2ccc(F)c(Cl)c2)CC1	4.2	-10.9	i
O=C(C[C@@H]1C[C@H]2c3cc(NS(=O)(=O)c4ccc(F)cc4)ccc3O[C@H]2[C@H](CO)O1)NCc1ccccn1	/	13.2	i
COCCOC(=O)N1C(=O)[C@@]2(c3ccccc31)[C@H](c1ccc(OCCO)cc1)N1[C@H](c3ccccc3)[C@H](c3ccccc3)OC(=O)[C@H]1[C@@H]2C(=O)NC[C@H](O)c1ccccc1	?	/	i
Cc1ccc(NC(=O)CSc2ncnc3sc4c(c23)CCC4)cc1	3.3	15.5	i
O=C(CCN1C(=O)c2ccccc2C1=O)Nc1ccc(-c2nc3ccccc3o2)cc1	-0.2	33.8	i
Cc1ccc2c(CC(=O)NCc3ccco3)coc2c1C	-2.7	-24.2	i
CC(=O)c1cccc(NC(=O)CSc2nnc(-c3ccccc3Cl)n2-c2ccccc2)c1	1.9	17.2	i
Cc1noc(C)c1S(=O)(=O)N(C)C[C@@H]1OCCCC[C@@H](C)Oc2ccc(NC(=O)CCCN(C)C)cc2C(=O)N([C@H](C)CO)C[C@@H]1C	/	1.3	i
COc1ccc(OCC(=O)Nc2ccc(-c3nc4ccccc4s3)c(Cl)c2)cc1	1.3	-10.1	i
CCOC(=O)c1c(NC(=S)NCc2cc(C)n(C)n2)sc2c1CCCC2	3.1	-2.3	i
C[C@@H]1CCCCO[C@H](CN(C)S(=O)(=O)c2cn(C)cn2)[C@@H](C)CN([C@H](C)CO)C(=O)c2cc(NC(=O)NC3CCCCC3)ccc2O1	0.4	/	/
O=c1c(O)c(-c2ccc(O)c(O)c2)oc2cc(O)cc(O)c12	38.3*	41.4	i
C[C@@H](NC(=O)C[C@H]1CC[C@@H](NC(=O)C2CC2)[C@@H](CO)O1)c1ccccc1	/	/	i
Cc1ccc([N+](=O)[O-])c(OCCCSc2ncccn2)c1	0.4	66.9*	i
CC(C)NC(=O)N(C)C[C@H]1Oc2c(NS(=O)(=O)c3ccccc3)cccc2C(=O)N([C@H](C)CO)C[C@@H]1C	/	-2.0	i
O=C(NCc1ccccn1)c1cc(-c2ccccc2)on1	-0.6	92.6*	i
COc1cccc(OCC(=O)Nc2ccccc2[N+](=O)[O-])c1	-1.3	49.4	i
CC(C)C#Cc1ccc2c(c1)O[C@@H](CN(C)C)[C@H](C)CN([C@H](C)CO)S2(=O)=O	/	-3.2	i
SMILES	STK33 inh	p53 PUMA act	ID4 binder
C/C=C/c1cnc2c(c1)C(=O)N([C@@H](C)CO)C[C@@H](C)[C@@H](CN(C)C(=O)Nc1cccc(OC)c1)O2	/	2.8	/
C[C@@H]1CCCCO[C@H](CN(C)C(=O)CCC(F)(F)F)[C@@H](C)CN([C@H](C)CO)C(=O)c2cc(NS(=O)(=O)c3cn(C)cn3)ccc2O1	-12.4	/	/
C[C@H](CO)N1C[C@H](C)[C@H](CN(C)C(=O)Nc2ccccc2F)Oc2ncc(-c3ccc(F)cc3)cc2C1=O	/	15.5	i
O=C(c1ccc([N+](=O)[O-])cc1)n1nc(-c2ccc(Cl)cc2)nc1NCc1ccco1	-4.4	127.8*	i
C[C@@H]1CN([C@@H](C)CO)C(=O)Cc2cc(NS(=O)(=O)c3ccc(F)cc3)ccc2O[C@@H]1CN(C)C(=O)Nc1ccccc1	0.5	/	/
O=C(NCc1ccco1)C1OCCc2ccccc21 (stereo unspecified)	0.1	5.8	i
C[C@@H]1CN([C@@H](C)CO)C(=O)c2cc(-c3ccc(F)cc3)cnc2O[C@@H]1CN(C)C(=O)Nc1ccccc1F	/	-7.1	+
COc1ccc(/C=C/C(=O)c2cc(O)ccc2O)cc1	-6.8	/	/
COc1ccc(NC(=O)COc2ccccc2Cl)c([N+](=O)[O-])c1	1.8	84.3*	i
CC(C)Cc1ccc(/C=C/C(=O)N2CCN(C/C=C/c3ccccc3)CC2)cc1	-0.9	/	/
C[C@@H]1CN([C@H](C)CO)C(=O)c2cc(NC(=O)CCC(F)(F)F)ccc2O[C@@H](C)CCCCO[C@@H]1CN(C)S(=O)(=O)c1ccccc1	/	-18.4	i
C[C@@H]1CN([C@H](C)CO)S(=O)(=O)c2ccc(-c3ccc(F)cc3)cc2O[C@@H]1CN(C)Cc1ccccc1C(=O)O	/	7.1	i
COc1ccc(C(=O)Nc2ccc(C(=O)OCc3cccc([N+](=O)[O-])c3)cc2)cc1	6.2	5.8	i
CCCCOC(=O)c1cc2c(cn1)[nH]c1ccccc12	-3.8	70.8*	i
CCC(Oc1ccccc1)C(=O)Nc1cccc(NC(C)=O)c1 (stereo unspecified)	3.4	-7.0	i
COc1ccc(NC(=O)C2=C(C)NC(=S)NC2c2cccc([N+](=O)[O-])c2)c(OC)c1 (stereo unspecified)	2.2	-1.4	i
COc1ccc(C)cc1NC(=O)NCc1cc(C)n(C)n1	-4.1	23.8	i
C=CCOC(=O)[C@H]1[C@@H]2C(=O)O[C@@H](c3ccccc3)[C@@H](c3ccccc3)N2[C@@H](c2ccc(OCCOC(=O)[C@@H]3C[C@@H]4C(=O)N5CCC[C@H]5C(=O)N4[C@@H]3c3ccc(O)cc3)cc2)[C@]12C(=O)Nc1ccc(I)cc12	16.4	/	+
COc1ccc(NC(=O)N(C)C[C@@H]2Oc3ccc(NC(=O)C4CC4)cc3C(=O)N([C@H](C)CO)C[C@@H]2C)cc1	-0.6	/	/
c1ccc2c(c1)OCC(c1nnc3sc(-c4ccncc4)nn13)O2 (stereo unspecified)	-0.2	4.1	i
